High-throughput results as filed in PubChem BioAssay.
An excerpt weighted towards active compounds, which were near 7.5% of everything screened.
ELG1 genotoxic = inducers of genotoxicity in HEK293T ELG1-luciferase cells; HEK293T ELG1-luciferase reporter, luminescence, 16 h; Potency, µM (highest dose often 46 µM), inactives show at the highest dose activity change, positive = activation, actives largely listed as activators; 330,000 compounds, 1.3% hits; also: % of control where 0% means no effect; nearly all actives have a fitted effect of over 60% in size
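ELG1-luciferase HEK293T cells, 2,000/well; compound pinned in; 16 hr, 37 °C, 5% CO2; ONE-Glo, 30 min RT; luminescence on CCD imager.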
FLuc counter = inhibits or activates purified firefly luciferase, miR-21 counter-screen | AID 588342 | purified FLuc, Km substrates, luminescence inhibition | Potency, µM (top dose mostly 57.5 µM), for inactives: at the highest dose activity change, negative = inhibition, usual class: inhibitors | 360,000 compounds, 6.9% hits | P08659;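 also: plate controls were vehicle for no effect and reference inhibitor for full effect; nearly all actives have a fitted effect of over 55% in size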
Target sequence (P08659 whole entry, looked up): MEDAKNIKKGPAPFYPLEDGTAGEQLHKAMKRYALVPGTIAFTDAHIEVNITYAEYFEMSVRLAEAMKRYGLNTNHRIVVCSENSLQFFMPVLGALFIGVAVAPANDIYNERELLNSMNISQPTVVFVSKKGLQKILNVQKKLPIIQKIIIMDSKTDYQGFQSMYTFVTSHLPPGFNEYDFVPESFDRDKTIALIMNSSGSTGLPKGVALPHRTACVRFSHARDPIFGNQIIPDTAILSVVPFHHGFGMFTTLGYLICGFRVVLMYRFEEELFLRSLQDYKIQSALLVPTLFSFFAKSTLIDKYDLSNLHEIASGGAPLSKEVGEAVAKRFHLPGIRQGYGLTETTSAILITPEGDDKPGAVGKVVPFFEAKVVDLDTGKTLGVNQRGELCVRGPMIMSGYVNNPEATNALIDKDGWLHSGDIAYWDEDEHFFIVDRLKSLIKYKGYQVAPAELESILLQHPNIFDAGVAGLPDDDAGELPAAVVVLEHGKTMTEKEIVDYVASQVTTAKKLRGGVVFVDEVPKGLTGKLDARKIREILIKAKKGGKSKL
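Purified P. pyralis luciferase, 10 nM final, with Km-level 10 uM D-luciferin and 10 uM ATP in 50 mM Tris acetate pH 7.5, 10 mM Mg acetate, 0.01% Tween-20, 0.05% BSA; 6-point qHTS titration about 60 µM downward; luminescence read.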
NPC1 prom act = activates the NPC1 promoter. Potency, µM (top dose mostly 9.22 µM), for the others: at the highest dose activation, most hits filed as activators. Huh7 NPC1 promoter luciferase reporter, 24 h. AID 485313. 320,000 compounds, 2.4% hits; also: % of control where 0% means no effect; nearly all actives have a fitted effect of over 60% in size
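Stably transfected Huh7 (NPC1 promoter→luciferase), 1500 cells/well in Opti-MEM + 10% FBS, 2 h settle, then compound 24 h at 37 °C. Luminescence after 10 min with Amplite reagent.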
SMN2 splice enh = SMN2 splice variant enhancement. HEK293 SMN2-luciferase splicing reporter, luminescence, 30-36 h. Potency, µM (top dose mostly 46.1 µM), for inactives: top-dose activity change, positive = activation, most hits filed as activators. 210,000 compounds, 2.8% hits. AID 1458; also: % of control where 0% means no effect; nearly all actives have a fitted effect of over 55% in size
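HEK293 cells carry an SMN2 […]–luciferase reporter in which exon 7 inclusion puts luciferase in frame. Cells were plated 10-12 h before compound addition, then incubated 30-36 h at 37C. ONE-Glo luminescence was read; sodium butyrate at 4.5 mM final served as control.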
Rab9 promoter act = activates the Rab9 promoter. Potency, µM (highest dose often 9.22 µM), for the others: at the top dose activation, negative = inhibition, usual class: activators. 320,000 compounds, 2.8% hits. Huh7 Rab9 promoter-luciferase reporter, luminescence, 24 h. AID 485297; also: % of control where 0% means no effect; nearly all actives have a fitted effect of over 60% in size
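Luminescence read-out: Huh7 cells stably expressing Rab9-luciferase, treated 24 h with compound at 37 °C, then lysed with luciferase reagent for 10 min at ambient before reading.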
Active calls of the source: *; ? = inconclusive; . = no result shown; [ ] = remark or other dose. Calls follow the shape of the dose curve; as a rule, active = well fitted curve in the direction sought with a large enough effect; inconclusive = small, poorly fitted or top-dose-only effect, or another doubt; inactive = no such curve, though single readings can be large; an effect the other way counts as inactive or inconclusive. Potency is read from the fitted curve at half-maximal effect.

SMILES	ELG1 genotoxic	FLuc counter	NPC1 prom act	SMN2 splice enh	Rab9 promoter act
Cn1c(=O)c2c(nc(NCCCN3CCOCC3)n2Cc2ccc(Cl)cc2)n(C)c1=O	-1.3%	9.2%	24.6%	13.0%	24.6%
O=C(O)c1ccc(-c2nc3ccccc3[nH]2)cc1	2.1%	15.1µM*	-1.6%	14.3%	-10.5%
CC(C)c1nnc(NC(=O)c2cccc(NC(=O)C(F)(F)F)c2)s1	?	21.3µM*	3.55µM*	14.1µM*	1.26µM*
c1ccc(Cn2c(-c3cccs3)nc3nc4ccccc4nc32)cc1	4.1%	15.1µM*	16.1%	-4.9%	4.4%
O=C(Nc1nccs1)c1ccc(CSc2ccccc2)o1	16.4%	5.36µM*	3.16µM*	.	2µM*
CCOC(=O)c1c[nH]n(-c2ccc(C)cc2)c1=O	11.3%	?	13.9%	9.0%	29.5%
Cc1ccc2c(c1)N(CC(=O)NCc1cccc(Cl)c1)C(=O)c1cccnc1O2	.	-9.0%	.	.	.
Clc1ccc(N2CCN(c3cnc4ccccc4n3)CC2)cc1	?	16.9µM*	?	-8.9%	?
COc1cccc(Nc2nc(-c3sc(N)nc3C)cs2)c1	?	13.5µM*	24.9%	?	?
Cn1c(=N)n(CC(=O)c2ccc(Cl)c(Cl)c2)c2ccccc21	?	0.379µM*	?	.	?
N#Cc1cccc(C(=O)Nc2cc(S(=O)(=O)N3CCOCC3)ccc2N2CCCC2)c1	0.7%	.	.	.	.
CC(NC(=O)CN1C(=O)COc2ccc(Cl)cc21)c1ccccc1 (stereo not given)	.	-4.9%	.	-1.5%	.
CCC1CCc2c(sc(NC(=O)C3c4ccccc4Oc4ccccc43)c2C(=O)OC)C1 (stereo not given)	.	1.0%	.	-20.7%	.
COC(=O)c1ccc(-n2c(C)cc(C(=O)CSc3ccc(NC(C)=O)cc3)c2C)cc1	-8.4%	-12.3%	-0.4%	-12.2%	-1.9%
COc1ccc(OCC(=O)Nc2nc(-c3ccc(Br)cc3)ns2)cc1	.	10.7µM*	.	.	.
O=C(N/N=C/c1ccc2c(c1)OCO2)c1ccccn1	?	2.13µM*	0.316µM*	3.55µM*	0.398µM*
Cc1ccc(N/C(N)=N/c2nc(C)cc(N3CCCCC3)n2)c(C)c1	-23.6%	-1.9%	-44.9%	-59.7%	-38.8%
COc1ccc2nc(N3CCCC(C(=O)NCCc4ccc(OC)c(OC)c4)C3)sc2c1 (stereo not given)	-9.7%	8.49µM*	2.82µM*	.	2.82µM*
CCc1ccc2nc(N3CCN(C(=O)C4CC4)CC3)sc2c1	.	15.1µM*	.	.	.
CCCCNc1c(-c2cccc(-c3ccc(OC)cc3)c2)nc2ccc(C)cn12	-5.2%	9.53µM*	15.9%	.	9.8%
CC(=O)Nc1ccc2oc(-c3cc(F)c(F)cc3Cl)nc2c1	1.84µM*	1.9µM*	0.316µM*	8.91µM*	0.398µM*
COC(=O)c1ccc(C)c(NC(=O)C(CCSC)NC(=O)c2cc(OC)c(OC)c(OC)c2)c1 (stereo not given)	-0.8%	-0.6%	1.3%	.	0.3%
COc1ccc(Nc2nccc(-c3ccc(C#N)cc3)n2)cc1	-6.6%	1.3%	-5.0%	.	-3.0%
COc1ccc(C(=O)NNc2ncnc3c2cnn3-c2cccc(Cl)c2)cc1OC	.	3.2%	.	.	.
COc1ccccc1N(CC(O)CN1CCOCC1)S(=O)(=O)c1ccccc1 (stereo not given)	-2.5%	-0.2%	5.7%	.	-6.4%
SMILES	ELG1 genotoxic	FLuc counter	NPC1 prom act	SMN2 splice enh	Rab9 promoter act
COc1ccc(O)c(/C=N/Nc2nc3ccccc3[nH]2)c1	?	6.75µM*	5.0%	?	?
CN(C)S(=O)(=O)c1ccc(Cl)c(C(=O)NC2CCCCCCC2)c1	-6.8%	-1.4%	-2.2%	.	-5.9%
CN1[C@@H](c2ccccc2)CC(=NO)C[C@H]1c1ccccc1	.	.	.	-6.0%[9.22 µM]	.
COc1ccc(NC(=O)/C=C/c2ccco2)cn1	?	21.3µM*	3.16µM*	12.6µM*	3.98µM*
Cc1csc(=O)n1CC(=O)OCC(=O)Nc1ccc(F)c(F)c1	-0.9%	0.5%	-5.7%	.	0.5%
O=C(NCc1ccccc1)c1noc2c1CCCC2	?	-18.4%	20.1%	.	21.4%
COC(=O)C1=C(C(=O)OC)[C@@H]2N(Cc3ccccc3)c3ccccc3[C@@]23C[C@@H](C(=O)OC)N(S(=O)(=O)c2ccc([N+](=O)[O-])cc2)C3=N1	.	.	.	-0.3%[9.22 µM]	.
O=S(=O)(c1ccccc1)N(Cc1nc(-c2ccccc2)no1)C1CCCCC1	-8.2%	2.8%	0.2%	-11.1%	-5.8%
CCCCNC(=O)c1ccccc1NC(=O)c1ccc2c(c1)OCO2	-3.3%	19µM*	0.3%	11.0%	0.1%
CCOC(=O)Cc1csc(N/N=C\c2ccc(N(C)C)cc2)n1	7.8%	2.39µM*	?	.	28.9%
Cc1ccccc1OCC(=O)NC1=NCCS1	9.2µM*	12µM*	1.78µM*	12.6µM*	2.82µM*
Cc1cc(C)n(-c2nnc(NC(C)(C)C)nn2)n1	?	21.3µM*	?	12.6µM*	3.16µM*
Fc1ccc(C2=CSC3=NCCN23)cc1	1.0%	-12.8%	0.4%	-1.1%	-2.5%
CCC/C(O)=C1\C(=O)CC(C)(C)CC1=Nc1ccccc1O	-4.1%	-2.1%	-0.7%	.	-14.5%
Fc1ccc(C[n+]2csc3ccccc32)cc1	4.4%	7.57µM*	-4.4%	2.2%	1.5%
CCCN(C(=O)C1CC(=O)N(c2ccccc2C(C)CC)C1)C1CCS(=O)(=O)C1 (stereo not given)	0.5%	-0.9%	-5.7%	.	1.8%
CN(C)c1ccc(/C=C/c2noc(-c3ccccc3O)n2)cc1	.	0.675µM*	.	-24.4%	.
COc1cc2c(cc1OC)-c1cc(Nc3ccc4c(c3)OCCO4)nc(=O)n1CC2	?	15.1µM*	-0.9%	-0.1%	-9.5%
O=C(O)C1SCCN1S(=O)(=O)c1ccc(N=NN2CCOCC2)cc1 (stereo not given)	0.3%	0.8%	-1.6%	.	-7.8%
